The values below come from ChEMBL document CHEMBL1961873, “Compounds: GSK PKIS; Assays: Nanosyn kinase panel” (2012).

For experiment [1], the target named is T1, Muscle, skeletal receptor tyrosine-protein kinase (Homo sapiens) (UniProt O15146).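 Note: reported value is the mean percent inhibition of MuSK kinase.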
T1 sequence (whole entry): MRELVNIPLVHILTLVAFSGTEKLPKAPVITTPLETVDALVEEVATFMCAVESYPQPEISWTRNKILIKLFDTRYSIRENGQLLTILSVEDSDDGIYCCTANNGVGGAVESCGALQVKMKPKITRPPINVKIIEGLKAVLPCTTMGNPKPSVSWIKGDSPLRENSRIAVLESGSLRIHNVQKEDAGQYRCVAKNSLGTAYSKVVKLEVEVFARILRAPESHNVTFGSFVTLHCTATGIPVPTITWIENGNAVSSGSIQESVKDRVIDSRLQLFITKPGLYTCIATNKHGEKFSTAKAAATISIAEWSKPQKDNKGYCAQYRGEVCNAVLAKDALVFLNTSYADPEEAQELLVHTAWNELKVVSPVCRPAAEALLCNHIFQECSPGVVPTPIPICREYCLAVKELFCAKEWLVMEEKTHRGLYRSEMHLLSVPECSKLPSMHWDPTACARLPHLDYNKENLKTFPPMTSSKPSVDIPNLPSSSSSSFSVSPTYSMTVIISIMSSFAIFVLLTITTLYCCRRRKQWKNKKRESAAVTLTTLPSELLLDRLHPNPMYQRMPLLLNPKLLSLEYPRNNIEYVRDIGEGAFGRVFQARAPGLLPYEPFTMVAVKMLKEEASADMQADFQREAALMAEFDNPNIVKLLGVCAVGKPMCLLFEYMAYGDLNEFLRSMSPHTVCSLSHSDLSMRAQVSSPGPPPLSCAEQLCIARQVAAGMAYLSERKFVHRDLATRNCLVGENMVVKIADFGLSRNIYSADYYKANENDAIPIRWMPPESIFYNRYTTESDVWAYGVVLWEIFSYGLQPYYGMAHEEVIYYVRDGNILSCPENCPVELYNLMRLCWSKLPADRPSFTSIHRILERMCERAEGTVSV
The note with it: at 1 µM.

Experiment [2] concerns the target Platelet-derived growth factor receptor alpha (Homo sapiens) (UniProt P16234). Conditions: at 0.1 µM.
For experiment [3] the target is unchanged. The note with it: at 1 µM.
Experiment [4] concerns Platelet-derived growth factor receptor alpha (Homo sapiens), P16234 [D842V]. The note with it: at 0.1 µM.
Sequence of Platelet-derived growth factor receptor alpha (Homo sapiens), P16234 [D842V] (P16234 whole entry D842V): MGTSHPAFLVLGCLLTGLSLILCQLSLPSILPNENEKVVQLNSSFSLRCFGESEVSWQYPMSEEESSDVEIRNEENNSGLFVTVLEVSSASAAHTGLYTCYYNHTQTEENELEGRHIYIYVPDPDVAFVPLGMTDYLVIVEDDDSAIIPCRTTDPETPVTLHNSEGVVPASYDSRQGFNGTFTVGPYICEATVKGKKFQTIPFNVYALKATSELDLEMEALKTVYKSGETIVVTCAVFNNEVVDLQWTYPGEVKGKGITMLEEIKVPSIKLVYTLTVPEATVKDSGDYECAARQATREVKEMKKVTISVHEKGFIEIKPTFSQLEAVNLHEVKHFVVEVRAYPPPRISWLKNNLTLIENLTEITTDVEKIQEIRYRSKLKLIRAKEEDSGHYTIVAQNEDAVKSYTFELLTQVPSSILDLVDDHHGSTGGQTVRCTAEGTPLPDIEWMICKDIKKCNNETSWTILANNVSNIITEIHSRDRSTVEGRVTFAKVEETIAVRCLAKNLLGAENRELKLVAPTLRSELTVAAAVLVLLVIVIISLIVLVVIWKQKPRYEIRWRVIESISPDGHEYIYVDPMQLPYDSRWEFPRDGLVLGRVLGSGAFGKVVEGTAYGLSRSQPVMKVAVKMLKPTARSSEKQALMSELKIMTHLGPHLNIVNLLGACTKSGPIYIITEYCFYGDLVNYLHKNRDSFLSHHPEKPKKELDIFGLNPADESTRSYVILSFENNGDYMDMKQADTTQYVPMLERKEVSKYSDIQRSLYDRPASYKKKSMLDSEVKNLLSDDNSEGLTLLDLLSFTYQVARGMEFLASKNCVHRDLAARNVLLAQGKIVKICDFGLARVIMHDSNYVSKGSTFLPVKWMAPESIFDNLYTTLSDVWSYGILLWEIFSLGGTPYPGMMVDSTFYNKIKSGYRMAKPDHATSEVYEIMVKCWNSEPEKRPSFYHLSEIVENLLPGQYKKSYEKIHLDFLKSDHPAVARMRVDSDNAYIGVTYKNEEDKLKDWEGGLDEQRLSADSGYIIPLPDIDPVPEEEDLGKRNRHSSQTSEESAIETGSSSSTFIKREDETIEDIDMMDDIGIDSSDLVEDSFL
The test system is the same in experiment [5]. Conditions: at 1 µM.
Experiment [6] has as its system Platelet-derived growth factor receptor alpha (Homo sapiens), P16234 [T674I]. The note with it: at 0.1 µM.
The test system is the same in experiment [7]. The note with it: at 1 µM.
Experiment [8] has as its system Platelet-derived growth factor receptor alpha (Homo sapiens), P16234 [V561D]. The note with it: at 0.1 µM.
The test system is the same in experiment [9]. The note with it: at 1 µM.
The target of experiment [10] is Platelet-derived growth factor receptor beta (Homo sapiens) (UniProt P09619). The note with it: at 0.1 µM.
Sequence of Platelet-derived growth factor receptor beta (Homo sapiens) (P09619 whole entry): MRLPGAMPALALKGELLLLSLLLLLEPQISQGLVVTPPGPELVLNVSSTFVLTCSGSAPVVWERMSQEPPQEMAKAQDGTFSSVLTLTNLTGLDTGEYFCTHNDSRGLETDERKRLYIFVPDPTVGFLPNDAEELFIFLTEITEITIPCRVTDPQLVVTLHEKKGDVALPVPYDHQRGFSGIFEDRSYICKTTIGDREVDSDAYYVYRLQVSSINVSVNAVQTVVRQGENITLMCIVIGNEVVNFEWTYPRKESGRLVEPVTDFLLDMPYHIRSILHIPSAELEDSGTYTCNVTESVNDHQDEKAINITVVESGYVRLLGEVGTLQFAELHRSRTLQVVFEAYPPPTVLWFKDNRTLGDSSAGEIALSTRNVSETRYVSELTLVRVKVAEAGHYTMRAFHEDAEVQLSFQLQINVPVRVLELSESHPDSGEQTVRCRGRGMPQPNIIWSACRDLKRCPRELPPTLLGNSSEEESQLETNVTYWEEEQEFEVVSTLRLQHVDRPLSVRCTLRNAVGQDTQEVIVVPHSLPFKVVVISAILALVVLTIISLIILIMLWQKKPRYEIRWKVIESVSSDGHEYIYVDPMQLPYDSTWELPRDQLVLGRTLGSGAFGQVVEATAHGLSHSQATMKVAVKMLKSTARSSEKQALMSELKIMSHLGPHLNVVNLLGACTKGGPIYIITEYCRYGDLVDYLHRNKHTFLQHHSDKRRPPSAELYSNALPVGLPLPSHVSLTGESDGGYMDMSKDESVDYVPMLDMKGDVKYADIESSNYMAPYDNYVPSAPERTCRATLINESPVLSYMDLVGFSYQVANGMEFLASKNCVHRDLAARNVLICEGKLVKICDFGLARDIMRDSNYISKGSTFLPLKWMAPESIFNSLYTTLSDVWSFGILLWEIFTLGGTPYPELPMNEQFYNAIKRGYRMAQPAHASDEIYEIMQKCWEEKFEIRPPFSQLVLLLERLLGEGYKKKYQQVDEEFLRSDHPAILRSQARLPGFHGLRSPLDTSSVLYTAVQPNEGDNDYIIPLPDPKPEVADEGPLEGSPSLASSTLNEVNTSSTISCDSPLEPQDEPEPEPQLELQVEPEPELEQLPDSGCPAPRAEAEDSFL
For experiment [11] the target is unchanged. Conditions: at 1 µM.
Experiment [12] concerns the target Tyrosine-protein kinase FRK (Homo sapiens) (UniProt P42685). The note with it: at 0.1 µM.
Experiment [13] has the same target. Conditions: at 1 µM.
The target in experiment [14] is Protein-tyrosine kinase 2-beta (Homo sapiens) (UniProt Q14289). The note with it: at 0.1 µM.
The target is the same in experiment [15]. Conditions: at 1 µM.
The target of experiment [16] is Proto-oncogene tyrosine-protein kinase receptor Ret (Homo sapiens) (UniProt P07949). Conditions: at 0.1 µM.
Sequence of Proto-oncogene tyrosine-protein kinase receptor Ret (Homo sapiens) (P07949 whole entry): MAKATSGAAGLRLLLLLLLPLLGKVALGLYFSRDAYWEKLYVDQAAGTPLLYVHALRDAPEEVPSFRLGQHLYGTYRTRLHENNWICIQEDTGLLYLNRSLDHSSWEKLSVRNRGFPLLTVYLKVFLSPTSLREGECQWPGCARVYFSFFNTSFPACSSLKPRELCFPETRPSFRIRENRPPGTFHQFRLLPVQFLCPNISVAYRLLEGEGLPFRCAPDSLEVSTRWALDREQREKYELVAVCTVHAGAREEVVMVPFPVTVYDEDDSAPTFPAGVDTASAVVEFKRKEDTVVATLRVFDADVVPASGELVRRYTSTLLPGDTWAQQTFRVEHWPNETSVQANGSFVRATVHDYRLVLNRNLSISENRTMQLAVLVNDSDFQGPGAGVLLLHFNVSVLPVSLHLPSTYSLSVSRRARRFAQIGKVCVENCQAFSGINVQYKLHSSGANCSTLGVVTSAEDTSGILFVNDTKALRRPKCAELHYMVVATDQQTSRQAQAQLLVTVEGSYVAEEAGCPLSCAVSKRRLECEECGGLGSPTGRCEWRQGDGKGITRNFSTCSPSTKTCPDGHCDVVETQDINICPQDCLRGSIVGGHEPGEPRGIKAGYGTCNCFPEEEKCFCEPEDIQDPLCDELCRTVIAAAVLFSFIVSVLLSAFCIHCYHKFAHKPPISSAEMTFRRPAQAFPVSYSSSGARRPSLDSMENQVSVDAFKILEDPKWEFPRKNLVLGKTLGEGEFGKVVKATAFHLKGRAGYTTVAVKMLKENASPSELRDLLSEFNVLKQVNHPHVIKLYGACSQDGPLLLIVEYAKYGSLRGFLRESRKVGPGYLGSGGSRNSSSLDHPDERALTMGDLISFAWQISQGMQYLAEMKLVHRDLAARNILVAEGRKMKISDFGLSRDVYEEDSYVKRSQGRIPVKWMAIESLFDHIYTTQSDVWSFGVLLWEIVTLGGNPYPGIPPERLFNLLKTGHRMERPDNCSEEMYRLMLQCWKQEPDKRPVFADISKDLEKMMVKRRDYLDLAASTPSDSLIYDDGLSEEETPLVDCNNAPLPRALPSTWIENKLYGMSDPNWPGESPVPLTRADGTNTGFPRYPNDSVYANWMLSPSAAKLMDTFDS
Experiment [17] has the same target. Conditions: at 1 µM.
Experiment [18] concerns Proto-oncogene tyrosine-protein kinase receptor Ret (Homo sapiens), P07949 [V804L]. The note with it: at 0.1 µM.
The test system is the same in experiment [19]. The note with it: at 1 µM.
In experiment [20] the test system is Proto-oncogene tyrosine-protein kinase receptor Ret (Homo sapiens), P07949 [Y791F]. Conditions: at 0.1 µM.

Sequence of Tyrosine-protein kinase FRK (Homo sapiens) (P42685 whole entry): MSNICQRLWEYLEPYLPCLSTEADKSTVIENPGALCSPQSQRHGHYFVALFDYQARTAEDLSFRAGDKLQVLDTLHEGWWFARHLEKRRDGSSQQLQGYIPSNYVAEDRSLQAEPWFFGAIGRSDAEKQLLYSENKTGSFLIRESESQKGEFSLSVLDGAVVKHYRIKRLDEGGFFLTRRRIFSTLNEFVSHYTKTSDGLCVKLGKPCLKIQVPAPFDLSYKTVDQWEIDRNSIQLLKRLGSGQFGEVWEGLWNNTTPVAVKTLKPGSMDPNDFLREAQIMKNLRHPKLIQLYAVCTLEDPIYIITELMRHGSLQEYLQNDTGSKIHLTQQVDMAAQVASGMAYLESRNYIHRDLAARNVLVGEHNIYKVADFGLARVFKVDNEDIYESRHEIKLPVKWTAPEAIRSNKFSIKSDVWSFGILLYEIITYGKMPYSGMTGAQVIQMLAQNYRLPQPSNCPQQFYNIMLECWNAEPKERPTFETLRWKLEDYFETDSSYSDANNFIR
Sequence of Platelet-derived growth factor receptor alpha (Homo sapiens), P16234 [T674I] (P16234 whole entry T674I): as the sequence (P16234 whole entry D842V) above, with T674I, V842D counted along it

By inhibition is commonly meant the relative decrease from the control value, in per cent. Turning to `CN(C)CCNC(=O)Nc1ccc(N(C)c2ccnc(Nc3ccc(CS(C)(=O)=O)cc3)n2)cc1`, the inhibition came to 10.1% in experiment [1]; 19.4% in experiment [2]; 54% in experiment [3]; 9.49% in experiment [4]; 36.1% in [5]; 9.77% in experiment [6]. Moreover, the inhibition was determined as 42.5% in [7]; 39.2% in experiment [8]; 67.4% in experiment [9]; 28.4% in experiment [10]; 66.8% in experiment [11]; 0.22% in experiment [12]. In addition, the inhibition in [13] is 0.97%; in experiment [14], 18.4%; in [15], 58.6%; in experiment [16], 7.81%; in [17] it was 14.9%; in experiment [18], 4.98%. Moreover, the inhibition in experiment [19] stood at 13.9%; in experiment [20] it was 9.9%.
For the molecule `CC1=C(C(=O)Nc2ccc3[nH]ncc3c2)C(c2ccc(F)cc2)N=C(c2ccc(C(F)(F)F)nc2)N1` (stereo not given), the inhibition came to 5.28% in experiment [1]; 6.34% in experiment [2]; 8.66% in [3]; 2.97% in experiment [4]; 3.35% in experiment [5]; 3.34% in experiment [6]. Further, the inhibition in [7] is 4.17%; in [8], 3.03%; in [9] it was 3.17%; in experiment [10], 1.04%; in experiment [11] it was 5.78%; in experiment [12] it was -0.24%. The inhibition in experiment [13] is 1.73%; in [14], 6.19%; in [15], 8.2%; in experiment [16], 7.82%; in [17], 38.6%; in experiment [18] it was 5.19%. Moreover, the inhibition in experiment [19] is 26.6%; in [20], 9.49%.
Turning to `CCCNc1cccc(-n2ncc3c(N/N=C/c4ccncc4)ncnc32)c1`, the inhibition in [1] worked out at 49.9%; in experiment [2], 29.4%; in experiment [3], 78.4%; in [4] it was 16.3%; in [5], 71%; in [6], 11.7%. The inhibition in experiment [7] stood at 38.2%; in experiment [8] it was 15.3%; in [9], 68.4%; in [10], 27.1%; in experiment [11] it was 78.8%; in [12], 0.57%. In addition, the inhibition is 3.14% in [13]; 2.47% in experiment [14]; 12.2% in experiment [15]; 15% in experiment [16]; 54.7% in experiment [17]; 7.89% in experiment [18]. The values for the inhibition in [19] and in [20] were 40.7% and 16.4%, respectively.
As to `COc1cc(N2CCN(C(C)C)CC2)ccc1Nc1nc(Nc2cccc3ncccc23)c2cc[nH]c2n1`, the inhibition in experiment [1] stood at 9.48%; in [2], 2.96%; in experiment [3], 15.3%; in experiment [4] it was 0.2%; in experiment [5] it was 5.09%; in [6] it was 2.09%. In addition, the inhibition was found to be 2.26% in experiment [7]; 3.08% in experiment [8]; 14.8% in [9]; 1.3% in experiment [10]; 8.9% in [11]; 0.82% in [12]. Besides, the inhibition was 1.26% in [13]; 15.2% in experiment [14]; 93.1% in experiment [15]; 4.55% in experiment [16]; 3.04% in experiment [17]; 7.14% in experiment [18]. Further, the values for the inhibition in [19] and in experiment [20] were 14% and 8.29%, respectively.
Turning to `CS(=O)(=O)CCNCc1ccc(-c2ccc3ncnc(Nc4ccc(OCc5ccccc5)cc4)c3c2)o1`, the inhibition in experiment [1] was determined as 1.04%; in experiment [2], 4.6%; in experiment [3], 10.4%; in experiment [4], 3.6%; in experiment [5] it was 3.61%; in experiment [6], 3.14%. The inhibition in experiment [7] is 4.61%; in experiment [8], 5.39%; in [9], 7.8%; in [10], 3%; in experiment [11], 4.72%; in experiment [12], 0.38%. In addition, the inhibition is 0.96% in experiment [13]; 7.76% in experiment [14]; 6.51% in [15]; 2.99% in experiment [16]; 9.8% in [17]; 3.01% in experiment [18]. In addition, the inhibition in experiment [19] turned out to be 11.9%; in experiment [20], 3.34%.
For the molecule `CC1=C(C(=O)Nc2ccc3[nH]nc(C)c3c2)C(c2ccc(C(F)(F)F)cc2)CC(=O)N1` (stereo not given), the inhibition in experiment [1] worked out at 23.7%; in [2] it was 7.08%; in experiment [3], 19.3%; in experiment [4], 2.09%; in experiment [5], 6.76%; in experiment [6], 2.02%. The inhibition in experiment [7] is 1.41%; in experiment [8], -0.51%; in experiment [9], 8.12%; in [10] it was 8.62%; in [11], 12.2%; in experiment [12], 1.26%. Further, the inhibition in experiment [13] was 6.47%; in experiment [14], 10.8%; in experiment [15], 5.14%; in experiment [16] it was 7.82%; in experiment [17], 44.2%; in experiment [18], 12.2%. Moreover, the figures for the inhibition in experiment [19] and in [20] were 42.2% and 10.5%, respectively.
For the molecule `COc1c(C(N)=O)cc(-c2ccc(Cl)cc2)cc1-c1ccc(S(N)(=O)=O)cc1`, the inhibition is 7.45% in experiment [1]; 3.49% in [2]; 9.97% in experiment [3]; 2.3% in experiment [4]; 2.99% in [5]; 2.39% in experiment [6]. The inhibition in experiment [7] came out at 4.51%; in experiment [8], 3.68%; in experiment [9] it was 5.56%; in experiment [10], 2.5%; in [11], 1.5%; in experiment [12], 2.55%. In addition, the inhibition in experiment [13] stood at 3.5%; in [14], 5.92%; in experiment [15] it was 12.1%; in [16] it was 2.82%; in experiment [17], 4.87%; in experiment [18] it was 6.61%. Further, the inhibition in [19] worked out at 9.45%; in experiment [20], 6.18%.
